# Test results taken from PubChem BioAssay (NCATS).
# Values joined by “and” are separate entries in the source; they are usually repeats but may differ in a detail not shown here. Identical values can stand only once. Records with an inconclusive call do not appear. Where a call stands in place of a potency, no number is given. Values without a mark were called inactive. Active and inactive are the calls of the source. Calls come from the whole dose curve; as a rule, active = well fitted curve in the direction sought with a large enough effect; inconclusive = small, poorly fitted or top-dose-only effect, or another doubt; inactive = no such curve, though single readings can be large; an effect the other way counts as inactive or inconclusive.
# Columns and labels:
# [1] = qHTS of pediatric cancer cell lines to identify multiple opportunities for drug repurposing: Confirmatory screen for Rh41 cells (AID 1347123);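 note: 48 h compound exposure; nearly all actives have a fitted effect of over 60% in size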; note: potency is the fitted concentration of half-maximal effect
# Procedure, shortened: (§1)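 Cells (500-1,000/well) rested 5 h, then received compounds for 48 h; metabolically active cells were measured by CellTiter-Glo luminescence. Final concentrations spanned up to 46 µM (MIPE, 11-point) or 0.59 nM-46 µM (NPC, 8-point) in primary screens, 11-point in follow-ups.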
# [2] = qHTS of pediatric cancer cell lines to identify multiple opportunities for drug repurposing: Confirmatory screen for RD cells (AID 1347124);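 note: cells exposed to compound for 48 h before viability readout; nearly all actives have a fitted effect of over 65% in size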; note: potency is the fitted concentration of half-maximal effect
# Procedure, shortened: as §1
# [3] = qHTS of pediatric cancer cell lines to identify multiple opportunities for drug repurposing: Confirmatory screen for Rh18 cells (AID 1347125); note: nearly all actives have a fitted effect of over 55% in size; note: potency is the fitted concentration of half-maximal effect
# Procedure, shortened: as §1
# [4] = qHTS of pediatric cancer cell lines to identify multiple opportunities for drug repurposing: Confirmatory screen for Rh30 cells (AID 1347126); note: nearly all actives have a fitted effect of over 55% in size; note: potency is the fitted concentration of half-maximal effect
# Procedure, shortened: as §1
# [5] = qHTS of pediatric cancer cell lines to identify multiple opportunities for drug repurposing: Confirmatory screen for OHS-50 cells (AID 1347128);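 note: compound exposure lasted 48 h at 37 degrees C; nearly all actives have a fitted effect of over 55% in size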; note: potency is the fitted concentration of half-maximal effect
# Procedure, shortened: as §1
# [6] = qHTS of pediatric cancer cell lines to identify multiple opportunities for drug repurposing: Confirmatory screen for SK-N-SH cells (AID 1347129);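 note: cells exposed to compound for 48 h before viability read; nearly all actives have a fitted effect of over 60% in size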; note: potency is the fitted concentration of half-maximal effect
# Procedure, shortened: as §1
# [7] = test system: Zika virus NS2B-NS3 protease; assay: Primary screen GU AMC qHTS for Zika virus inhibitors (AID 1347154); note: nearly all actives have a fitted effect of over 70% in size; note: potency is the fitted concentration of half-maximal effect
# Procedure, shortened: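 Fluorogenic AMC-substrate cleavage by noncovalent NS2B-NS3 protease complex (25 nM, pH 8.0 Tris buffer with Tween 20) followed for 15 minutes at room temperature (~20% conversion). Percent inhibition from ex340/em450 signal change, fitted by 4-parameter Hill equation.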
# [8] = test system: Zika virus NS2B-NS3 protease (unlinked complex); assay: Primary screen GU Rhodamine qHTS for Zika virus inhibitors: Unlinked NS2B-NS3 protease assay (AID 1347159); note: nearly all actives have a fitted effect of over 60% in size
# Procedure, shortened: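 Enzyme 25 nM in Tris-HCl pH 8.0 + 0.01% Tween 20; compounds up to 114 microM, 15 min RT dark; + Rhod110 substrate 1.5 microM; read t0 and 15 min; delta fluorescence → % inhibition → 4-parameter Hill fit.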
# [9] = test system: Zika virus NS2B-NS3 protease (linked construct); assay: Primary screen NINDS Rhodamine qHTS for Zika virus inhibitors (AID 1347160); note: nearly all actives have a fitted effect of over 55% in size
# Procedure, shortened: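 Enzyme (25 nM, linked NS2B-NS3) was preincubated 15 min with compound in 10 mM Tris-HCl pH 8.0, 0.01% Tween 20. Rhodamine110 substrate (1.5 microM) was then added and fluorescence read at start and after 15 min.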
# [10] = target: N-terminal Xaa-Pro-Lys N-methyltransferase 1 (Homo sapiens) (UniProt Q9BV86); assay: qHTS Assay for Inhibitors of N-terminal methyltransferase 1 (NTMT1): LOPAC validation of the NTMT1 SAHH-coupled ThioGlo3 Assay (AID 1347143);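 note: SAH from peptide methylation measured as thiol fluorescence via SAHH coupling and ThioGlo3; nearly all actives have a fitted effect of over 70% in size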
# Procedure, shortened: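 NTMT1 125nM + cpds (various conc.), 1 min RT; add SAM 100uM/SAHH 10uM/ThioGlo3 15uM (addition mix). SAHH-coupled thiol detection, Ex340/Em450, t0 and 30 min RT; signal normalized to background. LOPAC 1280-cpd pilot.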
# [11] = test system: Zika virus NS2B-NS3 protease (unlinked); assay: Optimization of GU AMC qHTS for Zika virus inhibitors: Unlinked NS2B-NS3 protease assay (AID 1347151); note: series mostly up to about 52 µM; nearly all actives have a fitted effect of over 80% in size
# Procedure, shortened: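 Noncovalent NS2B hydrophilic domain–NS3 protease complex (25 nM final) in 10 mM Tris-HCl pH 8.0, 0.01% Tween 20; AMC substrate, room temperature 15 min (~20% conversion); fluorescence change normalized, 4-parameter Hill fit.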
# [12] = target: Lysine-specific demethylase 5B (Homo sapiens) (UniProt Q9UGL1); assay: Optimization screen for KDM5B Histone Demethylases FDH coupled qHTS against the LOPAC library (AID 1347166)
# Procedure, shortened: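 KDM5BDeltaAP (200nM final) in 50mM HEPES pH 7.5, 0.01% Tween-20 was preincubated with compound for 10 min at room temperature. A substrate mix of 12.5uM H3K4Me3, 25uM a-ketoglutarate, ascorbate, Fe2+, NAD+ and formaldehyde dehydrogenase was then added. NADH fluorescence (340/450 nm) was read initially and after 30 min.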
# Furin (Homo sapiens) = Furin (Homo sapiens) (UniProt P09958); assay: Furin counterscreen qHTS for Zika virus inhibitors (AID 1347149); note: nearly all actives have a fitted effect of over 70% in size; note: potency is the fitted concentration of half-maximal effect;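 for activity change, negative = inhibition: purified recombinant full-length human furin enzyme at 5 nM; fluorescence gain from furin cutting a BOC-RVRR-AMC peptide substrate over 15 min; top concentration of the series differs between compounds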
# Procedure, shortened: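 Counterscreen measures cleavage of 2 microM BOC-RVRR-AMC, below its ~15 microM Km, by 5 nM full-length human furin at pH 7.0 after a 15-min compound preincubation. Inhibition derives from the 15-min fluorescence increase at 37C.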
# [13] = test system: Zika virus NS2B-NS3 protease (linked construct); assay: Confirmatory screen NINDS AMC qHTS for Zika virus inhibitors (AID 1347152); details: Purified linked NS2B-NS3, AMC substrate fluorescence; note: potency is the fitted concentration of half-maximal effect; nearly all actives have a fitted effect of over 70% in size
# Procedure, shortened: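 Linked NS2B-NS3 protease, 1 nM, in 10 mM Tris-HCl pH 8.0, 0.01% Tween 20; compounds preincubated 15 min at room temperature. Nle-KRR-AMC 10 microM (Km 18.3 µM); 15-min fluorescence change (340/450 nm) fitted to 4-parameter Hill.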
# [14] = test system: Zika virus NS2B-NS3 protease (unlinked complex); assay: Confirmatory screen GU AMC qHTS for Zika virus inhibitors (AID 1347153); details: Recombinant NS2B-NS3 protease, AMC substrate fluorescence
# Procedure, shortened: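 Fluorescence change (ex 340/em 450 nm) over 15 min, ~20% substrate conversion, normalized to no-inhibitor and no-enzyme controls, then Hill-fitted. Unlinked protease at 25 nM; AMC peptide 10 µM.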
# [15] = ZIKV-mCherry secondary qHTS for Zika virus inhibitors (AID 1347158); note: top concentration of the series differs between compounds
# Procedure, shortened: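 Compounds were tested in Vero monkey kidney cells infected with recombinant mCherry-expressing Zika virus at MOI 1 for 48-72 h at 37 °C. Fixed cells were nuclear-stained and imaged, and infection rate was taken as the fraction of mCherry-positive cells.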
# [16] = Confirmatory screen NINDS Rhodamine qHTS for Zika virus inhibitors (AID 1347161); note: potency is the fitted concentration of half-maximal effect; nearly all actives have a fitted effect of over 60% in size
# Procedure, shortened: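 Rhodamine110-peptide cleavage (1.5 µM substrate) by 25 nM linked NS2B-NS3 enzyme at pH 8.0 (Tris, Tween 20), after 15 min RT preincubation with compounds; 15-min fluorescence change normalized to controls and Hill-fitted.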
# [17] = test system: Zika virus NS2B-NS3 protease (linked); assay: 384 well plate NINDS AMC confirmatory qHTS for Zika virus inhibitors (AID 1347163); note: potency is the fitted concentration of half-maximal effect; nearly all actives have a fitted effect of over 50% in size
# Procedure, shortened: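 Fluorescence at 355/460 nm was read after 25 minutes of cleavage of 30 microM Ac-VKTGKR-AMC at room temperature, in the dark. Before substrate addition, compounds (up to 1 mM final) sat ~15 minutes with 5, 30 or 60 nM linked protease. Signals were normalized to no-enzyme and no-inhibitor wells.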
# [18] = test system: Zika virus NS2B-NS3 protease (linked construct); assay: 384 well plate NINDS Rhodamine confirmatory qHTS for Zika virus inhibitors (AID 1347164); details: rhodamine-110 peptide substrate fluorescence;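 note: fluorescence from protease cleavage of Ac-LKRR-rhodamine 110 substrate; potency is the fitted concentration of half-maximal effect; nearly all actives have a fitted effect of over 65% in size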
# Procedure, shortened: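 Linked NS2B-NS3 protease (final 5, 30 or 60 nM) preincubated ~15 minutes with compounds, then 10 microM Ac-LKRR-Rhodamine 110 added. Fluorescence (485/538 nm) read after 25 minutes at room temperature, normalized to no-enzyme and no-inhibitor controls.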
# Sequence of Furin (Homo sapiens) (P09958 whole entry, looked up): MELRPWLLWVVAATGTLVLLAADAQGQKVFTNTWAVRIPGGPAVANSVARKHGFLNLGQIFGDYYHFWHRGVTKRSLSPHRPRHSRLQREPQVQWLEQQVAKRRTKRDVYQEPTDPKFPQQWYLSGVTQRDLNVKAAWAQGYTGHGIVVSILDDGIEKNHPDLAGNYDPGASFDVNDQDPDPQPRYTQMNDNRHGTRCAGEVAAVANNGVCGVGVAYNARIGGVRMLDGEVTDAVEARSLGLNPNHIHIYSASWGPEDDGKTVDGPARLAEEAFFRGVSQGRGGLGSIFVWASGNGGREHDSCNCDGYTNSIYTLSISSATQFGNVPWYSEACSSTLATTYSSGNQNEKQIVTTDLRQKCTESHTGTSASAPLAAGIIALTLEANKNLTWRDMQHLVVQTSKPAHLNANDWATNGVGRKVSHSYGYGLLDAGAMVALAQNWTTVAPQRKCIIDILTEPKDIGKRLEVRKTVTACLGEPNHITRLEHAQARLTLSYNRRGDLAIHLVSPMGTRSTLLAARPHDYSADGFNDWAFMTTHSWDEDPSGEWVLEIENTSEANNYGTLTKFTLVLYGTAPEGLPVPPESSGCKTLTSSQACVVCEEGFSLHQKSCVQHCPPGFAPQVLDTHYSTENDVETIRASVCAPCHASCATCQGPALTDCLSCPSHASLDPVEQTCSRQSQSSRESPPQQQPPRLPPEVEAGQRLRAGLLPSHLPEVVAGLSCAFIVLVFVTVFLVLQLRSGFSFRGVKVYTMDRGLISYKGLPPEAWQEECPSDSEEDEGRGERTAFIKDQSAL
# Sequence of Lysine-specific demethylase 5B (Homo sapiens) (Q9UGL1 whole entry, looked up): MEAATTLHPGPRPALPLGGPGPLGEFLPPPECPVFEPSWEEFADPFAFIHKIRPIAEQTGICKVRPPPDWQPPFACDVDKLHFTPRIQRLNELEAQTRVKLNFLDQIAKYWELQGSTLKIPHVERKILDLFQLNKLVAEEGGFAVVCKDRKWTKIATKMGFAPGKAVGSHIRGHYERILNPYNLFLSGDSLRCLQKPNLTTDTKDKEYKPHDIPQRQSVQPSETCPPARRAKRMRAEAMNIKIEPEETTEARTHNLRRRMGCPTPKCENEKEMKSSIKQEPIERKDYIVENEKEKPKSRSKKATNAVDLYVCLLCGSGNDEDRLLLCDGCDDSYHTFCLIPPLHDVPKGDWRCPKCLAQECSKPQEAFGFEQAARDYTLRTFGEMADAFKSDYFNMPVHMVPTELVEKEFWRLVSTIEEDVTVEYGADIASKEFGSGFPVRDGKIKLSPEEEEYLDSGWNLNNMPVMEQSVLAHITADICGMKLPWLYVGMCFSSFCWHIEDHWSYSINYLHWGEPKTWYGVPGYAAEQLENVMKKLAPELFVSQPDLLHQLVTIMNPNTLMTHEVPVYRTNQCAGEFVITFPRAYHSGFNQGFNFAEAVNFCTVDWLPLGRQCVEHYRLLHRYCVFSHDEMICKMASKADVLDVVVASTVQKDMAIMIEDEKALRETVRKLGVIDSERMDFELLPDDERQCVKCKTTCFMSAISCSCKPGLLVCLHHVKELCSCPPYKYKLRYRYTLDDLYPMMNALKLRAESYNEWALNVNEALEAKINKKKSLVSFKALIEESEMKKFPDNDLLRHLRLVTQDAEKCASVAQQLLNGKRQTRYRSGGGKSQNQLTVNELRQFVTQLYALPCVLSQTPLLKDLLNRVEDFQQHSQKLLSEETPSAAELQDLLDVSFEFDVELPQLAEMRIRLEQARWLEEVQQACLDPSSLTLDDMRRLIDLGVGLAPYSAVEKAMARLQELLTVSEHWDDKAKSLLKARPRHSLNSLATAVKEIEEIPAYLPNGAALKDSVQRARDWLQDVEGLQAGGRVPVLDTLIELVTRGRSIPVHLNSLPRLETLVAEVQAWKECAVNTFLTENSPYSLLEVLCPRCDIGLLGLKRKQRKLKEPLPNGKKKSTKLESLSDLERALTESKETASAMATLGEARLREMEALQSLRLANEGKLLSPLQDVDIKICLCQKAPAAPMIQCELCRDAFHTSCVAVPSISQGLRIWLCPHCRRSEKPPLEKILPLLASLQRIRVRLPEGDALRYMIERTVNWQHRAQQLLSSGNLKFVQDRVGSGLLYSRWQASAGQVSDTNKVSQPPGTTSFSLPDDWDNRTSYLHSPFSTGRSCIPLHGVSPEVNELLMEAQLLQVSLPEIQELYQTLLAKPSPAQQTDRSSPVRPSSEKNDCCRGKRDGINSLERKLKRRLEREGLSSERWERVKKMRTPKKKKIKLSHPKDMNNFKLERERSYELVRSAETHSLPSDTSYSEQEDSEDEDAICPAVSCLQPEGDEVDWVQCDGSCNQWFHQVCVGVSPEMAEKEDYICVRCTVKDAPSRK
# Sequence of N-terminal Xaa-Pro-Lys N-methyltransferase 1 (Homo sapiens) (Q9BV86 whole entry, looked up): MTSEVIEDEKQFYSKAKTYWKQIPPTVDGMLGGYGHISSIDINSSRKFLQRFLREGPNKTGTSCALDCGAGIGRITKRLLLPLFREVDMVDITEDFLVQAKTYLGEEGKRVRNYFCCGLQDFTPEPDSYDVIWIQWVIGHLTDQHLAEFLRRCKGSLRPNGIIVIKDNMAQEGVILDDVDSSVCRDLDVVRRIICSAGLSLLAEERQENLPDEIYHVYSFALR
structure (smiles),measurement,setting,value
CCN[C@@H]1C[C@H](N)[C@@H](OC2OC(CN)=CCC2N)[C@H](O)[C@H]1O[C@H]1OC[C@](C)(O)[C@H](NC)[C@H]1O (stereo partly drawn),"activity change, negative = cytotoxic",[1],13.6% [at 0.556 µM]
same,"activity change, negative = cytotoxic",[2],11.8% [at 0.556 µM]
same,"activity change, negative = cytotoxic",[3],4.31% [at 0.556 µM]
same,"activity change, negative = cytotoxic",[4],25.4% [at 0.556 µM]
same,"activity change, negative = cytotoxic",[5],3.87% [at 0.556 µM]
same,"activity change, negative = cytotoxic",[6],6.98% [at 0.558 µM]
same,"activity change, negative = inhibition",[7],-3.5% [at 0.59 µM]
NC(N)=NN=C(/C=C/c1ccc([N+](=O)[O-])o1)/C=C/c1ccc([N+](=O)[O-])o1,Potency,[1],1.65 µM (active)
same,Potency,[2],4.14 µM (active)
same,Potency,[3],4.65 µM (active)
same,Potency,[4],2.08 µM (active)
same,Potency,[5],5.22 µM (active)
same,Potency,[6],2.35 µM (active)
CCOC(=O)C(C#N)=C(c1ccccc1)c1ccccc1,Potency,[7],inactive
O=C(CCCN1CC=C(n2c(=O)[nH]c3ccccc32)CC1)c1ccc(F)cc1,Potency,[1],18.5 µM (active)
same,Potency,[2],inactive
same,Potency,[3],inactive
same,Potency,[4],inactive
same,Potency,[5],inactive
same,Potency,[7],inactive
same,outcome,[8],inactive
same,outcome,[9],inactive
NC(=O)n1c(O)c(C(=O)c2cccs2)c2cc(Cl)ccc21,Potency,[7],inactive
C#C[C@]1(O)CC[C@H]2[C@@H]3CCC4=CC(=O)CC[C@@H]4[C@H]3CC[C@@]21CC,Potency,[7],inactive
Cc1ccc(O)c([C@H](CCN(C(C)C)C(C)C)c2ccccc2)c1,Potency,[7],inactive
CC(=O)O[C@H]1C[C@@H]2CC[C@@H]3[C@H](CC[C@@]4(C)[C@H]3C[C@H]([N+]3(C)CCCCC3)[C@@H]4OC(C)=O)[C@@]2(C)C[C@@H]1N1CCCCC1,Potency,[7],inactive
O=[N+]([O-])c1cccc(S(=O)(=O)NCCNS(=O)(=O)c2cccc([N+](=O)[O-])c2)c1,Potency,[7],inactive
CN=C(N)NCCC[C@H](N)C(=O)O,outcome,[10],inactive
same,outcome,[11],inactive
same,Potency,[7],inactive
same,outcome,[12],inactive
COc1ccc(C(=O)c2ccccc2)c(O)c1,Potency,[1],inactive
same,Potency,[2],inactive
same,Potency,[3],inactive
same,Potency,[4],inactive
same,Potency,[5],inactive
same,Potency,[6],inactive
same,Potency,[7],inactive
CCOC(=O)[C@H](CCc1ccccc1)N[C@@H](C)C(=O)N1[C@H](C(=O)O)C[C@H]2CCCC[C@@H]21,outcome,[10],inactive
same,outcome,[11],inactive
same,outcome,[12],inactive
C[C@H]1O[C@@H](O[C@H]2CC[C@@]3(C)[C@H](CC[C@@H]4[C@@H]3C[C@@H](O)[C@]3(C)[C@@H](C5=CC(=O)OC5)CC[C@]43O)C2)C[C@H](O)[C@@H]1O[C@H]1C[C@H](O)[C@H](O[C@H]2C[C@H](O)[C@H](O[C@@H]3O[C@H](CO)[C@@H](O)[C@H](O)[C@H]3O)[C@@H](C)O2)[C@@H](C)O1,Potency,[1],0.147 µM (active)
same,Potency,[4],0.414 µM (active)
same,Potency,[5],0.293 µM (active)
same,Potency,[6],0.332 µM (active)
same,Potency,Furin (Homo sapiens),inactive
same,outcome,[11],inactive
same,Potency,[7],inactive
O=C(c1ccc(F)cc1)C1CCN(CCn2c(=S)[nH]c3ccccc3c2=O)CC1,Potency,[7],inactive
CC(C)NCC(O)c1ccc2ccccc2c1 (stereo not drawn),Potency,[7],inactive
OC1C(O)C(O)C(O)C(O)C1O (stereo not drawn),Potency,[7],inactive
CCCCNc1ccc(C(=O)OCCOCCOCCOCCOCCOCCOCCOCCOCCOC)cc1,Potency,[7],inactive
CCN(CC)CCOc1ccc2c(c1)C(=O)c1cc(OCCN(CC)CC)ccc1-2,Potency,[1],23.3 µM (active)
same,Potency,[2],inactive
same,Potency,[6],18.7 µM (active)
same,Potency,[7],inactive
CC1(COc2ccc(CC3SC(=O)NC3=O)cc2)CCCCC1 (stereo not drawn),Potency,Furin (Homo sapiens),inactive
same,Potency,[13],19.2 µM (active)
same,Potency,[14],21.5 µM (active)
same,"activity change, negative = inhibition",[7],6.2% [at 6.83 µM]
same,outcome,[15],inactive
same,Potency,[16],3.11 µM (active)
C=C1c2cccc(O)c2C(O)=C2C(=O)[C@]3(O)C(O)=C(C(N)=O)C(=O)[C@@H](N(C)C)[C@@H]3[C@@H](O)[C@H]12,Potency,Furin (Homo sapiens),8.55 µM (active)
same,Potency,[14],19.2 µM (active)
same,Potency,[7],3.98 µM (active) and 2.99 µM (active)
same,outcome,[15],inactive
same,Potency,[17],8.91 µM (active) and 316 µM (active)
same,Potency,[18],251 µM (active)
O=[N+]([O-])c1ccc(/C=N\O)o1,Potency,[1],5.85 µM (active)
same,Potency,[2],0.414 µM (active)
same,Potency,[3],inactive
same,Potency,[4],1.17 µM (active)
same,Potency,[5],inactive
same,Potency,[6],inactive
same,Potency,[7],inactive
O=C(Oc1cccc2cccnc12)c1ccccc1,Potency,[1],8.27 µM (active)
same,Potency,[2],inactive
same,Potency,[4],inactive
same,Potency,[6],inactive
same,Potency,[7],inactive
O=C(CN1CCN(Cc2ccc3c(c2)OCO3)CC1)N1c2ccccc2Sc2ccccc21,Potency,[7],inactive
CCc1oc2ccccc2c1C(=O)c1cc(Br)c(O)c(Br)c1,Potency,Furin (Homo sapiens),24.1 µM (active)
same,Potency,[13],9.61 µM (active)
same,Potency,[14],17.1 µM (active)
same,Potency,[7],10.6 µM (active)
same,Potency,[16],1.75 µM (active)
same,Potency,[17],79.4 µM (active)
same,Potency,[18],28.2 µM (active)
